# Results published in PubChem BioAssay (NCATS).
# Records with an inconclusive call do not appear. Active and inactive are the calls of the source. Unless noted, the call rests on the fitted dose curve; in most records, active means well fitted curve in the direction sought with a large enough effect; inconclusive means small, poorly fitted or top-dose-only effect, or another doubt; inactive means no such curve, though single readings can be large; an effect the other way counts as inactive or inconclusive.
# What was measured:
# [1] = qHTS for Hypoxia signaling pathway (HIF-1) agonists against the NCATS CANVASS Library (AID 1347375)
# Procedure, shortened: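 Inducers of HIF-1 signaling were detected in ME-180 cells bearing an HRE-driven beta-lactamase reporter after 17 h compound exposure. Activity came from CCF4-AM FRET emission ratio (460/530 nm) in qHTS format.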
# [2] = 10-beta competent E. coli microbial cell viability qHTS against the NCATS CANVASS Library (AID 1347376)
# Procedure, shortened: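 Cytotoxicity toward competent E. coli is scored from cellular ATP content via BacTiter-Glo luminescence following overnight compound exposure at 37C, 5% CO2.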
# [3] = qHTS for H2AX Agonists against the NCATS CANVASS Library (AID 1347378)
# Procedure, shortened: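 CHO-K1 cells were plated overnight at 37C, then exposed to compounds (concentration series, 0.76% DMSO final) for 3 hr at 37C. Lysates received Eu-cryptate anti-pH2AX (S139) and d2 anti-H2AX antibodies; after 24 hr at room temperature, TR-FRET 665/620 nm ratio was read.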
# [4] = qHTS for Inflammasome Signaling Inhibitors: IL-1-beta AlphaLISA screen against the NCATS CANVASS Library (AID 1347379); conditions: THP-1 LPS/ATP, IL-1B AlphaLISA secretion, 16 h; at 57.5 µM (top of the series)
# Procedure, shortened: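 Human THP-1 cells were pretreated 1 hr at 37 °C with compounds (up to 57.5 uM final), then stimulated with LPS (250 ng/mL final) and ATP (1.25 mM final). Secreted IL-1B was read by AlphaLISA after 16 hr.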
# [5] = Inflammasome Signaling qHTS Counterscreen: IL-1-beta AlphaLISA counterscreen against the NCATS CANVASS Library (AID 1347381)
# Procedure, shortened: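 To flag interference with the AlphaLISA read-out, a known amount of purified IL-1-beta (4 pg) replaced cell supernatant. Detection used anti-IL-1-beta acceptor beads, biotinylated antibody and streptavidin donor beads at room temperature.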
# [6] = Cytotoxicity qHTS for assessment of Hepg2 cells membrane integrity screened against the NCATS CANVASS Library (AID 1347387)
# Procedure, shortened: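 Fluorescence proportional to lysed-cell number, from LDH leaking out of HepG2 cells exposed 5 hr at 37C to 0.59 nM - 46 uM compound (11-point qHTS), is measured after 10 min with CytoTox-ONE.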
# [7] = qHTS for Activators of p53 Stress Response Pathway screened against the NCATS CANVASS Library (AID 1347388)
# Procedure, shortened: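 p53RE-bla HCT-116 cells (4000/well) were pre-incubated for 5 h, then treated with compound (11 points) for 16 h at 37C. After 2 h with CCF4, the 460/530 nm ratio gave reporter activation; CellTiter-Glo measured viability.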
# [8] = qHTS assay for small molecule disruptors of mitochondrial membrane potential screened against the NCATS CANVASS Library (AID 1347389)
# Procedure, shortened: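 Compounds tested in 11-point qHTS series on HepG2 cells for 1 hr; membrane-potential dye added for 30 min at 37C. Lower red-to-green ratio indicates loss of potential.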
# [9] = qHTS for activators of Nrf2/ARE signaling pathway screened against the NCATS CANVASS Library (AID 1347391)
# Procedure, shortened: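 Cells carrying an ARE-driven beta-lactamase reporter (HepG2 background) are dosed for 16 h, then stained with CCF4. Cell viability in the same wells is measured by CellTiter-Glo luminescence.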
# [10] = qHTS for activators of dead-cell proteases activity screened against the NCATS CANVASS Library (AID 1347392)
# Procedure, shortened: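 HepG2 cells, 2000/well, attached 18 h at 37C, then exposed to compounds (11-point qHTS) for 5 h. Dead-cell protease release read as luminescence from cell-impermeant AAF-aminoluciferin substrate after 15 min at room temperature.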
# [11] = qHTS for inhibitors of ER calcium dysfunction: SERCaMP assay screened against the NCATS CANVASS Library (AID 1347393)
# Procedure, shortened: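 SH-SY5Y GLuc-SERCaMP, 1000 cells/well, 4 h attach; cpd 16 h, 37C/5% CO2; thapsigargin (added as 6x 600 nM) 4 h; coelenterazine; luminescence. Reduced reporter release = ER Ca stabilization.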
# [12] = Vero-766 cells viability qHTS against the NCATS CANVASS Library: Counterscreen for Zika virus inhibition assay (AID 1347394)
# Procedure, shortened: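 Uninfected Vero 766 (African green monkey) cells, 1000/well, attached overnight, then exposed 72 h at 37C to compounds (11-point qHTS). Viability read by CellTiter-Glo luminescence; media-only wells served as 100% inhibition.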
# [13] = qHTS for inhibitors of Wild type Zika virus screened against the NCATS CANVASS Library (AID 1347396)
# Procedure, shortened: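 Using ATP-based luminescence (CellTiter Glo), this screen scores rescue of Vero 766 cells from wild-type Zika killing at 72 h post-infection. Compounds are tested in a concentration series.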
# [14] = Viability qHTS for inhibitors of the SERCaMP assay screened against the NCATS CANVASS Library (AID 1347400)
# Procedure, shortened: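 Cytotoxicity counter-screen: ATP content (CellTiter-Glo luminescence) of SH-SY5Y-GLuc SERCaMP MJH297 cells after 48 h at 37C with compounds in an 11-point qHTS series.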
# [15] = Redox Reaction Profiling qHTS: Assay Interference Panel against the NCATS CANVASS Library (AID 1347401)
# Procedure, shortened: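 Compounds in 11-point series incubated with 5 uM resazurin and 200 uM DTT in 50 mM HEPES pH 7.3, 50 mM NaCl. Resorufin fluorescence (Ex 525/Em 598) read before and after 15 min in the dark.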
# [16] = qHTS for inhibitors of Rabies Virus screened against the NCATS CANVASS Library (AID 1347402; calls by dose curve)
# [17] = qHTS to identify inhibitors of the type 1 interferon - major histocompatibility complex class I in skeletal muscle: primary screen against the NCATS Pharmaceutical Collection (AID 1347407)
# Procedure, shortened: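 Immortalized human myoblasts (C25cl48) with HiBiT knocked into endogenous HLA-B*08:01 were stimulated with 4 ng/ml IFN-beta and treated with compounds (8-point, 1:5, top 46 uM final) for 24 h at 37 C; HiBiT lytic luminescence read.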
# [18] = biological target: Protein phosphatase 1D (Homo sapiens) (UniProt O15297); assay: RapidFire Mass Spectrometry qHTS Assay for Modulators of WT P53-Induced Phosphatase 1 (WIP1) (AID 1347424)
# Procedure, shortened: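 10 nM WIP1 preincubated with compounds 1 hr at room temperature in pH 7.5 Tris buffer with 30 mM MgCl2, 1 mM TCEP; 2 uM VEPPL-pS-QETFS phosphopeptide for 5 min, formic acid quench; dephosphorylated product quantified by RapidFire MS against labelled standard.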
# [19] = qHTS for inhibitors of adenylyl cyclases using a fission yeast platform: a pilot screen against the NCATS LOPAC library (AID 1347410)
# Procedure, shortened: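 S. pombe CHP2027 (AC9-GNAS-PDE4D2) carrying a PKA-repressed fbp1-GFP reporter was exposed to LOPAC compounds (final up to 57 µM) for 18 h at 30C in the dark, in EMM with histidine, lysine and uracil; GFP gain-of-signal read by laser scanning cytometry.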
# Sequence of Protein phosphatase 1D (Homo sapiens) (O15297 whole entry, looked up): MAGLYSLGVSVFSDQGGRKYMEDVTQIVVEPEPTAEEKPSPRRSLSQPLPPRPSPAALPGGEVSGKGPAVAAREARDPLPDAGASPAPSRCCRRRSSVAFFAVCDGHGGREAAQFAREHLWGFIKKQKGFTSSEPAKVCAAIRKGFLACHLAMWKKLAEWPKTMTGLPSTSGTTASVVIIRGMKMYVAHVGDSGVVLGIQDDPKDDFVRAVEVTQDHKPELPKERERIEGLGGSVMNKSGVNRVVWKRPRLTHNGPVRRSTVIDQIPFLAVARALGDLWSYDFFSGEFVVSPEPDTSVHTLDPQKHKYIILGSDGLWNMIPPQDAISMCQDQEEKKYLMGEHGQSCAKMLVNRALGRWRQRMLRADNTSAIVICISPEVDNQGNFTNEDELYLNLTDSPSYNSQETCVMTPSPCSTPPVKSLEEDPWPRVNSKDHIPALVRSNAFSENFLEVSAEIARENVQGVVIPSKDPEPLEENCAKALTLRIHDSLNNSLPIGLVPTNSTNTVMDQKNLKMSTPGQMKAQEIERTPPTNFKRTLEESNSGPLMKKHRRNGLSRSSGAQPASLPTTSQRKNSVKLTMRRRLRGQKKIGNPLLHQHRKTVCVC
smiles,measurement,setting,value
NCC(O)c1ccc(O)cc1 (configuration not stated),outcome,[1],inactive
same,outcome,[2],inactive
same,outcome,[3],inactive
same,outcome,[4],inactive
same,outcome,[5],inactive
same,outcome,[6],inactive
same,outcome,[7],inactive
same,outcome,[8],inactive
same,outcome,[9],inactive
same,outcome,[10],inactive
same,outcome,[11],inactive
same,outcome,[12],inactive
same,outcome,[13],inactive
same,outcome,[14],inactive
same,outcome,[15],inactive
same,outcome,[16],inactive
CC(C)NCC(O)c1ccccc1Cl (configuration not stated),Potency,[17],inactive
same,Potency,[18],inactive
CC(C)=CC1C(C(=O)OCc2cccc(Oc3ccccc3)c2)C1(C)C (configuration not stated),Potency,[17],inactive
same,Potency,[18],inactive
CC(C)(C)NCC(O)c1cc(Cl)c(N)c(Cl)c1 (configuration not stated),Potency,[17],inactive
same,Potency,[18],inactive
N[C@@H](Cc1ccc(N(CCCl)CCCl)cc1)C(=O)O,Potency,[17],inactive
same,Potency,[18],inactive
CC1NCCOC1c1ccccc1 (configuration not stated),Potency,[17],inactive
same,Potency,[18],inactive
C#CCN(C)[C@H](C)Cc1ccccc1,Potency,[17],inactive
same,Potency,[18],inactive
C#CCOC(C(=O)OCCN(C)C)(c1ccccc1)c1ccccc1,Potency,[17],inactive
same,Potency,[18],inactive
COc1ccc(C(=O)c2c(C)n(CCN3CCOCC3)c3ccccc23)cc1,Potency,[17],inactive
same,Potency,[18],inactive
CC(C)(N)Cc1ccc(Cl)cc1,Potency,[17],inactive
same,Potency,[18],inactive
O=C(O)c1ccc2[nH]cc(CCCCN3CC=C(c4ccccc4)CC3)c2c1,Potency,[17],inactive
same,Potency,[18],inactive
CCN(CC)CCOC(=O)C(O)(c1ccccc1)c1ccccc1,Potency,[17],inactive
same,Potency,[18],inactive
CCCC1CCCCN1 (configuration not stated),Potency,[17],inactive
same,Potency,[18],inactive
CO[C@]12CC[C@@]3(C[C@@H]1[C@](C)(O)C(C)(C)C)[C@@H]1Cc4ccc(O)c5c4[C@@]3(CCN1CC1CC1)[C@H]2O5,Potency,[17],48.1 µM (active)
same,Potency,[18],inactive
c1ccc2c(c1)OCC(C1=NCCN1)O2 (configuration not stated),Potency,[17],inactive
same,outcome,[19],inactive
same,Potency,[18],inactive
CC[N+](CC)(CC)CC,Potency,[17],inactive
same,Potency,[18],inactive
